Assay results published in PubChem BioAssay (NCATS).
Active and inactive are the calls of the source. Calls follow the shape of the dose curve; as a rule, active = well fitted inhibition curve with a large enough effect; inconclusive = small, poorly fitted or top-dose-only effect; inactive = no such curve, though single readings can be large or run the other way.

What follows are compounds tested against Single-stranded DNA cytosine deaminase (Homo sapiens) (UniProt Q9GZX7) (assay: Validation qHTS assay for inhibitors of Activation Induced Cytidine Deaminase (AID): AID signal (AID 1347429)). Conditions: Recombinant AID, FRET ssDNA deamination with UDG, fluorescence; series mostly up to 115 µM; activity change, negative = inhibition: at the top concentration.
Chain of Single-stranded DNA cytosine deaminase (Homo sapiens) (Q9GZX7 whole entry, looked up): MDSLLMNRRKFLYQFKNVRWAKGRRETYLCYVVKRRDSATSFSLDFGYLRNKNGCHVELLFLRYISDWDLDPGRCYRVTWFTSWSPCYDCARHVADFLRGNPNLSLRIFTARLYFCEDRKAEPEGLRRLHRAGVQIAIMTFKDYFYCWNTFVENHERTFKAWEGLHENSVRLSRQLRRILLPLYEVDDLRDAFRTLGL
Description: Assay Provider (PI) Patricia Gearhart Ph.D. National Institute on Aging National Institute of Health (NIH), Bethesda, MD Assay Provider (PI) Rahul Kohli Ph.D. Perelman School of Medicine University of Pennsylvania, Philadelphia, PA Activation-Induced Deaminase (AID) is a cytosine deaminase which converts cytosine into uracil within stretches of ssDNA. The presence of uracil in DNA initiates a cascade of mutagenic DNA repair to introduce point mutations and DNA double strand breaks. Specific targeting of AID to the immunoglobulin heavy chain loci (Igh) promotes mutagenesis in the antibody variable region for somatic hypermutation (SHM) or switch regions leading to class switch recombination (CSR). However, AID also plays a role in accumulating unnecessary mutations across the genome. Mis-targeting of AID results in the initiation of tumor development and leads to greater drug resistance among cancer cells when continually expressed. To identify an AID inhibitor, a small molecule library will be screened in collaboration with NCATS core facility at NIH. To confirm biological function, inhibitors will be examined in an in vitro murine B-cell activation assay and subsequent secondary validation screens. Top molecules will be further screened to identify inhibitory efficacy against a wild type primary splenocytes assay. Using these approaches, we hope to identify a small molecule with great efficacy and low toxicity for use as a molecular probe to further characterize AID's intricacies, or even as a therapeutic. A FRET based analysis of cytosine deamination, was developed to identify potential inhibitors of AID catalytic activity. This screen has two signal output, Read 1 evaluates the AID inhibition response. The second readout (Read 2) evaluates UDG response and is uses as a counterscreen to exclude false positive inhibitors. Inhibition in AID and inactivity in the UDG signal is the desired outcome for this assay.
PROTOCOL TABLE SEQUENCE No. (e.g., 1, 2, 3, etc.); […] (e.g., Cells, Incubation, Reagent, etc.); VALUE; DESCRIPTION 1a; Reagent; 3 uL; [4/3x] […] 250 nM DJC20 / 250 nM DJC23 [Substrate] 5; Time; 4 hr; incubation at room temperature 6; Reagent; 4 uL; [2x] 250 mM NaOH 7; Time; 15 sec; centrifuge at 1000 rpm 8; Time; 30 min; incubation at room temperature 9a; Detection; fluorescence (Read 1: AID); EnVision (PerkinElmer) plate reader, 540 excitation and 590 emission filters 9b; Detection; fluorescence (Read 2: UDG); EnVision (PerkinElmer) plate reader, 560 excitation and 665 emission filters NOTES (numbers refer to sequence above) 1a; Reagents were dispensed in a medium-binding black solid-bottom Greiner plates (789176F) using a BioRptr liquid dispenser. Dispense 3 uL of [4/3x] 1 uM AID (provided by Kohli lab) and [4/3x] 2 U/mL UDG (NEB M0280L) into columns 1, 2, 5 to 48. 1b; Dispense 3 uL of [4/3x] 2 U/mL UDG into column 3. 1c; Dispense 3 uL of [4/3x] 1 uM AID into column 4. 2a; Compound ([…] [uM] (0.64; 3.2; 16; 80; 400; 2,000; 10,000; 20,000) double pin-transferred (Dip Factor = 2) using the Kalypsys (Wako USA) pintool equipped with a 1536 pinhead for a final concentration range of 7.32 nM - 114 uM. 2b; 10 mM Aurintricarboxylic Acid (Sigma A1895) (ATA, 8-point, n = 2, 1:2.5 dilution in column 2) double pin-transferred (Dip Factor = 2) using the Kalypsys (Wako USA) pintool equipped with a 1536 pinhead for a [final] range of 186 nM - 114 uM. 3; Room temperature incubation. 4; Dispense 1 uL of substrate mixture from the Kohli lab [4x] […] DJC20 and [4x] 250 nM DJC23 into columns 1 to 48 . 5; Room temperature incubation. 6; Dispense 4 uL of substrate mixture [2x] 250 mM NaOH into columns 1 to 48. 7; Centrifugation step to remove bubbles. 8; Room temperature incubation 9a; Fluorescence signal (column label AID) was read using the EnVision plate reader. Excitation filter = 540(8) nm, barcode = 311; Emission filter = 590(20) nm, barcode = 217; Mirror = D555, barcode = 405. […]
% is scaled to controls: 0 for no effect and ±100 for the full control effect.

Row | Compound | activity change, negative = inhibition
1 | CN(C)C(=O)Oc1cccc([N+](C)(C)C)c1 | 17.8% (inactive)
2 | CC(C)[N+](C)(CCOC(=O)C1c2ccccc2Oc2ccccc21)C(C)C | 17.3% (inactive)
3 | CC(=O)[C@@]1(O)CC[C@H]2[C@@H]3CCC4=CC(=O)CC[C@]4(C)[C@H]3CC[C@@]21C | 14.4% (inactive)
4 | CC(C)(C)NCC(O)c1cc(O)cc(O)c1 (stereo not given) | 25.3% (inactive)
5 | COc1ccc2c(c1OC)C(=O)O[C@@H]2[C@H]1c2c(cc3c(c2OC)OCO3)CCN1C | 36.7% (inactive)
6 | CN(C)C(=O)Oc1ccc[n+](C)c1 | 4.07% (inactive)
7 | CCCOc1ccccc1-c1nc2n[nH]nc2c(=O)[nH]1 | 12.6% (inactive)
8 | CCCCNC(=O)NS(=O)(=O)c1ccc(C)cc1 | 15.6% (inactive)
9 | CC(C)(Oc1ccc(CCNC(=O)c2ccc(Cl)cc2)cc1)C(=O)O | 23.1% (inactive)
10 | CNCCC(Oc1ccccc1OC)c1ccccc1 (stereo not given) | 18% (inactive)
11 | CC(=O)Nc1nnc(S(N)(=O)=O)s1 | 16.4% (inactive)
12 | CCCCCCCC/C=C\CCCCCCCC(=O)NCc1ccc(O)c(OC)c1 | 11.1% (inactive)
13 | NC(=O)N1c2ccccc2C=Cc2ccccc21 | 14.7% (inactive)
14 | N[C@@H](COP(=O)(O)O)C(=O)O | 16.8% (inactive)
15 | CN(C)CC/C=C1\c2ccccc2COc2ccccc21 | 18.1% (inactive)
16 | CC(C)COCC(CN(Cc1ccccc1)c1ccccc1)N1CCCC1 (stereo not given) | 44.2% (inactive)
17 | CCCN(CCC)CCc1cccc2c1CC(=O)N2 | 26.7% (inactive)
18 | NS(=O)(=O)c1cc2c(cc1Cl)NC(C1CC3C=CC1C3)NS2(=O)=O (stereo not given) | 5.36% (inactive)
19 | Nc1ncn([C@@H]2O[C@H](CO)[C@@H](O)[C@H]2O)c(=O)n1 | 11.8% (inactive)
20 | CN=C(NC#N)NCCSCc1nc[nH]c1C | 9.92% (inactive)

Row | Compound | activity change, negative = inhibition
21 | COc1cc(C(=O)OCCCN2CCCN(CCCOC(=O)c3cc(OC)c(OC)c(OC)c3)CC2)cc(OC)c1OC | 19.1% (inactive)
22 | O=c1[nH]c(=O)n([C@H]2C[C@H](O)[C@@H](CO)O2)cc1Br | 7.92% (inactive)
23 | COC(=O)[C@@H](N)Cc1ccc(O)c(O)c1 | 19.5% (inactive)
24 | CCOC(=O)c1cnc2c(cnn2CC)c1NN=C(C)C | 13.5% (inactive)
25 | CN1C(=O)CC[C@H]1c1cccnc1 | 20.5% (inactive)
26 | FC(F)(F)c1ccccc1-n1ccnc1 | 1.21% (inactive)
27 | Nc1c2c(nc3ccccc13)CCCC2O (stereo not given) | 35.3% (inactive)
28 | CNCCCN1c2ccccc2CCc2ccccc21 | 16.9% (inactive)
29 | CCN(CC)CC(=O)Nc1c(C)cccc1C | 28.3% (inactive)
30 | CN(C)CCOC(=O)COc1ccc(Cl)cc1 | 25.1% (inactive)
31 | CSc1ccc(C(=O)c2[nH]c(=O)[nH]c2C)cc1 | 24.7% (inactive)
32 | CC(C)NCC(O)c1cc(O)cc(O)c1 (stereo not given) | 91.2% (inactive)
33 | O=C(O)CCCCCCCC(=O)O | 3.66% (inactive)
34 | CCN1CCC[C@H]1CNC(=O)c1c(O)c(Cl)cc(Cl)c1OC | 24.2% (inactive)
35 | NC(=O)c1ncn([C@@H]2O[C@H](CO)[C@@H](O)[C@H]2O)c1O | 19.4% (inactive)
36 | Cc1scc2c1N(C(=O)CN1CCN(C)CC1)c1ccccc1NC2=O | 26.3% (inactive)
37 | CCCCNc1ccc(C(=O)OCCN(C)C)cc1 | 12% (inactive)
38 | O=C(O)CN(CCN(CC(=O)O)CC(=O)O)CCN(CC(=O)O)CC(=O)O | 13.4% (inactive)
39 | CCO/C([O-])=N/c1c[n+](N2CCOCC2)no1 | 13.5% (inactive)
40 | CN(C)CCCN1c2ccccc2Sc2ccc(C(F)(F)F)cc21 | 4.81% (inactive)
